# Screening data (PubChem)
# Shown are actives, neighbours in structure and some others; about 5.4% of the full set was active somewhere.
# Lassa entry inh: inhibitors of Lassa virus binding or cell entry; Lassa virus pseudotype entry inhibition, cell reporter; Potency, µM (highest dose often 37.9 µM), without a hit: at the top dose activity change, negative = inhibition, hits mostly inhibitors; actives 1.2% (n = 300,000); calls by dose curve; tested in HEK293 cells; also: nearly all actives have a fitted effect of over 50% in size
# VACV mCherry inh: inhibitors of vaccinia virus infection (mCherry reporter signal). Vaccinia virus mCherry reporter infection, fluorescence. Potency, µM (series often up to 36.5 µM), for the others: top-dose activity change, negative = inhibition, usual class: inhibitors. actives 0.63% (n = 310,000); calls by dose curve; tested in A549 cells; also: nearly all actives have a fitted effect of over 35% in size
# Vaccinia Venus: inhibitors of vaccinia virus (Venus reporter); Vaccinia virus Venus reporter expression, fluorescence; AID 720580; Potency, µM (doses to about 36.5 µM), inactives show top-dose activity change, negative = inhibition, most hits filed as inhibitors; actives 0.46% (n = 330,000); calls by dose curve; tested in A549 cells; also: nearly all actives have a fitted effect of over 30% in size
# FMDV inh: blocks foot and mouth disease virus | Potency, µM (top dose mostly 57.9 µM), for inactives: at the top dose activity change, negative = inhibition, actives largely listed as inhibitors | FMDV antiviral cell-based qHTS | AID 1159524 | actives 1.2% (n = 410,000); calls by dose curve; tested in HEK293T cells; also: read-out not given here; nearly all actives have a fitted effect of over 45% in size
# Marburg entry inh: inhibitors of Marburg virus binding or cell entry | Marburg virus pseudotyped entry inhibition, cell reporter | Potency, µM (doses to about 37.8 µM), for inactives: top-dose activity change, negative = inhibition, usual class: inhibitors | actives 1.8% (n = 300,000) | AID 540276; calls by dose curve; tested in HEK293 cells
# Sm TGR inh: blocks Schistosoma mansoni thioredoxin glutathione reductase; Q962Y6; AID 485364; Potency, µM (doses to about 114 µM), for the others: top-dose activity change, negative = inhibition, usual class: inhibitors; purified TGR, DTNB reduction, TNB absorbance 405 nm; actives 3% (n = 360,000); active = well fitted inhibition curve with a large enough effect; inconclusive = small, poorly fitted or top-dose-only effect; inactive = no such curve, though single readings can be large or run the other way; also: nearly all actives have a fitted effect of over 60% in size
#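 TGR 20 nM + NADPH 100 uM (dispensed conc.), cpd preinc 15 min RT; start with NADPH (500 uM addition) then DTNB (15 mM addition). Kinetic TNB absorbance, 405 nm filter. Four-parameter Hill fit across titration.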
# * hit, by the source's call; i = inactive; ? = inconclusive; . = no result given; [ ] = dose if it differs, or a comment. % is scaled to controls: 0 for no effect and ±100 for the full control effect; potency is read from the fitted curve at half-maximal effect.
SMILES,Lassa entry inh,VACV mCherry inh,Vaccinia Venus,FMDV inh,Marburg entry inh,Sm TGR inh
Cc1ccc(-c2cc3c(nn2)-c2ccccc2C3=O)cc1,.,?,3%,10µM*,.,-17%
Cc1ccc(-n2nc(CO)c(C(=O)NCCCCc3ccccc3)n2)cc1C,6%[46.1 µM],-1%,-5%,-1%,-3%[46.1 µM],9%
O=C(O)CCCN=C1NC2(CCCC2)CC2=C1CCCC2,.,.,.,.,0%,.
COc1cc(NC(=O)CN(C)S(=O)(=O)c2ccc(-c3ccc(=O)[nH]n3)s2)cc(OC)c1,.,.,.,-4%,.,32µM*
Cc1cn2c(=O)cc(COC(=O)c3ccc(NC(=O)COc4ccccc4F)cc3)nc2s1,-1%[46.1 µM],i,-4%,-9%,.,0%
O=C(NC(=S)Nc1ccc(S(=O)(=O)N2CCCC2)cc1)c1cccs1,-16%,i,-14%,?,4%,18µM*
Cc1ccc(NC(=O)N2CCc3ccccc32)cc1,?,.,.,-55%,?,0%
CCN(CC)c1ccc(C=C2C(=O)N(C)C(=S)N(C)C2=O)o1,-5%,7%,85%,-3%,?,45µM*
N=c1c2c(n(Cc3ccc(Cl)cc3)c3c1CCC3)CCC2,?,-25%,?,?,?,6%
Nc1c(C(=O)Nc2cccc(C(=O)O)c2)sc2nc3c(cc12)CCCC3,3.2µM*,-17%,-5%,6.3µM*,?,-7%
Fc1ccc(NC(=S)Nc2cccc3cnccc23)cc1,.,-4%,6%,-10%,-17%[46.1 µM],45µM*
O=C(O)c1cc(O)c2c(c1)[C@H]([C@H]1c3cc(C(=O)O)cc(O)c3C(=O)c3c(O[C@@H]4O[C@H](CO)[C@@H](O)[C@H](O)[C@H]4O)cccc31)c1cccc(O[C@@H]3O[C@H](CO)[C@@H](O)[C@H](O)[C@H]3O)c1C2=O,.,-10%,3%,-24%,.,.
COc1cccc(-c2ccc(NC(=O)C3CCCN(CCCn4cccn4)C3)cc2)c1 (stereo unspecified),?,?,-24%,35µM*,?,-21%
CN(C)C=NC(=O)c1cc(C(=O)c2ccccc2Cl)c[nH]1,10%,i,-9%,-10%,3%[46.1 µM],7%
CN(C1=C(NC(=O)c2ccccc2)C(=O)c2ccccc2C1=O)C1CCS(=O)(=O)C1 (stereo unspecified),?,.,.,10µM*,?,?
CCCN1CCC(=O)N([C@H](CSc2ccc(OC)cc2)c2ccccc2)CC1,.,-9%,-8%,33%,.,22µM*
CCOC(=O)C1CCN(Cc2ccc(OC)c(C)c2OC)CC1,-40%,.,.,7%,-45%,-7%
COc1cccc(C(=O)c2cn(CC(=O)Nc3cccc(C)c3C)c3nc(C)ccc3c2=O)c1,-2%[46.1 µM],-7%,-3%,0%,.,-1%
Cc1ncc2c(c1CNC(=O)CN1CCCC1)CCN(C(=O)c1ccc(F)cc1F)C2,.,-7%,13%,1%,.,.
COc1ccc(OCCNc2cc(N3CCOCC3)ccc2[N+](=O)[O-])cc1,-14%,11µM*,?,?,?,5%
Nc1ccc(Oc2ccccc2-c2ccccc2)cc1,5.6µM*,-23%,-19%,7.9µM*,5.6µM*,.
Cc1cccc(NC(=O)Cn2nc(C)c3nn(-c4ccc(Cl)cc4)c(C)c3c2=O)c1C,-6%[46.1 µM],-20%,-14%,-26%,.,0%
Cc1ccc(N)cc1O,.,-15%,-3%,-9%,.,6.3µM*
O=C(N/N=C/C=C/c1ccco1)c1ccccc1Cl,-24%[46.1 µM],-4%,-19%,18%,?,?
Cc1ccc(-c2nn(-c3ccccc3)cc2C=C2C(=O)CC(C)(C)CC2=O)cc1,-1%,-17%[1.46 µM],-16%,-75%,-22%,0%
SMILES,Lassa entry inh,VACV mCherry inh,Vaccinia Venus,FMDV inh,Marburg entry inh,Sm TGR inh
C#CCOCCOCCOCCNc1nc(N2CCN(C(=O)CCCCCCCCCCNC(=O)[C@@H](CCSC)n3cc(CCO)nn3)CC2)nc(N2CCN(C(=O)CCCCCCCCCCNC(=O)[C@H](CCCN=C(N)N)n3cc(C[C@@H](C)CC)nn3)CC2)n1,.,?,10µM*,?,.,5µM*
Cc1nonc1C(=O)N/N=C/c1cccc(O)c1,7%,-9%,-5%,-4%,7%,11µM*
C[C@@H]1CN(C2CCN(S(=O)(=O)c3ccc4ccccc4c3)CC2)C[C@H](C)O1,.,.,.,.,-29%,.
COC(=O)CC1Oc2ccc(Cl)cc2-n2cc(-c3ccc(C)cc3)nc21 (stereo unspecified),-15%[46.1 µM],-10%,-11%,-7%,1%[46.1 µM],?
Cc1cc(C)nc(SCc2ccc(C(=O)N/N=C/c3ccncc3)cc2)n1,-2%[46.1 µM],i,-18%,-6%,4%[46.1 µM],3%
OC[C@@H]1CN(Cc2ccccc2)C[C@H](n2cnc3c(NCc4ccc(F)cc4)ncnc32)O1,.,-15%,-9%,40%,.,.
COc1ccc(NS(=O)(=O)c2cc(NC(=O)c3ccco3)ccc2N2CCCCC2)cc1,?,?,?,101%,14µM*,0%
CCOC(=O)c1ncc2[nH]c3ccc(OCc4ccccc4)cc3c2c1COC,.,.,.,16µM*,.,.
CCOc1ccc(Nc2nc(NCC3CCCO3)c3ccccc3n2)cc1 (stereo unspecified),?,-19%,?,25µM*,?,-15%
CCc1ccccc1N(CC)C(=O)CCc1nc(-c2ccc(C)cc2)no1,10µM*,.,-25%,-9%,?,-1%
COc1ccc(/C=C/C(=O)NC(=S)Nc2ccc(S(=O)(=O)Nc3nccnc3OC)cc2)cc1,4%,-5%,-5%,0%,?,-28%
Clc1cccc(Cl)c1C1Nc2cccc3cccc(c23)N1,?,?,-2%,-23%,?,3.2µM*
Cc1ccc(/C=C/C(=O)OCC(=O)NCCN2C(=O)CSC2=O)cc1,2%[46.1 µM],i,-16%,-12%,24%[46.1 µM],0%
Cc1c(/C(O)=C2/C(=O)C(=O)N(CCN3CCOCC3)C2c2cccs2)cnn1-c1ccccc1 (stereo unspecified),-1%,.,-5%,25%,?,35µM*
C=CCNc1nc(NCc2ccc(NC(C)=O)cc2)c2sc(-c3ccccc3)cc2n1,.,-5%,16µM*,45%,.,.
Cc1ccc(C(=O)/C=C/c2cc(Br)cc(Br)c2O)o1,.,-11%,155%,?,.,1.6µM*
O=C(CC1C(=O)NCCN1Cc1ccc(Cl)c(F)c1)NCC1CCOCC1 (stereo unspecified),.,.,.,-12%,.,40µM*
C/C(N)=C(/C#N)C(=O)CSc1nnc(-c2ccccc2Br)o1,?,.,-28%,-18%,6.3µM*,4%
CN(C)S(=O)(=O)c1ccccc1N=C=S,.,.,.,-5%,.,16µM*
COc1cc(-c2nc3oc4ccccc4c(=O)c3c(=O)n2Cc2ccco2)cc(OC)c1OC,6.3µM*,-18%,-10%,0%,7.9µM*,?
